HT1080 IDH1KD tx: HT-1080 IDH1 knockdown cell toxicity (counter line) | HT-1080 IDH1 knockdown viability, ATP luminescence, 48 h | Potency, µM (top dose mostly 46.1 µM), most hits filed as cytotoxic | actives 2% (n = 360,000) | AID 686971
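Using the IDH1-knockdown HT-1080 line run in the same batch and compound series as the NT line, viability after 48 h at 37 °C was determined by CellTiter-Glo luminescence and expressed as % activity.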
IL1B secr inh: inhibitors of inflammasome signaling (IL-1 beta secretion) | THP-1 LPS/ATP IL-1B secretion, AlphaLISA, 16 h; stronger effect = lower value | activity change, % at 57.5 µM | actives 4.7% (n = 360,000); in the data active = activity change below about -50%; inconclusive = mostly about -30% to -49%
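Secreted IL-1B measured by AlphaLISA bead assay after 16 h compound exposure of THP-1 cells; compounds (final up to 57.5 uM) added 1 h before LPS (250 ng/mL) and ATP (1.25 mM) stimulation; lower signal means less secretion.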
TDP1 cell noCPT: qHTS for Inhibitors of human tyrosyl-DNA phosphodiesterase 1 (TDP1): qHTS in cells in absence of CPT | DT40 Tdp1-/- hTDP1 cells, no CPT, ATP luminescence, 48 h | Potency, µM (highest dose often 46.2 µM), most hits filed as inhibitors | actives 15% (n = 420,000) | AID 686978, 2013; also: nearly all actives have a fitted effect of over 55% in size
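Compound effects on proliferation are scored in DT40 Tdp1-/-;hTDP1 cells in the absence of CPT. ATP levels (CellTiter-Glo luminescence) are recorded after a ≥48 hr, 37 °C incubation.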
HT1080NT lethal: kills 2HG-producing HT-1080-NT fibrosarcoma cells; HT-1080-NT fibrosarcoma viability, CellTiter-Glo ATP luminescence, 48 h; Potency, µM (top dose mostly 46.1 µM), usual class: cytotoxic; actives 1.6% (n = 360,000);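 also: NT is the 2HG producing partner of a matched IDH1 knockdown line; nearly all actives have a fitted effect of over 55% in size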
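A 48-hour cytotoxicity screen used HT-1080-NT cells plated 2 hours before compound delivery. ATP-based CellTiter-Glo luminescence measured viability, normalized to DMSO and no-cell controls.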
DT40 TDP1 CPT: growth inhibition of DT40 Tdp1-/-;hTDP1 cells with camptothecin (screen for TDP1 inhibitors); actives 12% (n = 420,000); chicken DT40 Tdp1-/-;hTDP1 cells + 20 nM CPT, ATP luminescence, 48 h; Potency, µM (series often up to 46.2 µM), actives largely listed as inhibitors; also: nearly all actives have a fitted effect of over 55% in size
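Chicken DT40 Tdp1-/- cells stably complemented with human TDP1 were seeded at 400 cells/well in medium containing 20 nM camptothecin, exposed to pin-transferred compounds, and grown at 37 °C for at least 48 hr. Viability was read as ATP luminescence.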
Large screens that a line does not name were inactive. Only some compounds are listed: those with a hit (about 19% of all), similar ones and a draw of the others. Unless noted, calls follow the shape of the dose curve; as a rule, active = well fitted curve in the direction sought with a large enough effect; inconclusive = small, poorly fitted or top-dose-only effect, or another doubt; inactive = no such curve, though single readings can be large; an effect the other way counts as inactive or inconclusive.

Cc1nc(-c2cccc(NC(=O)c3cccs3)c2)cs1	HT1080 IDH1KD tx inconclusive, TDP1 cell noCPT inconclusive
CCC1CCCCN1Cc1nc2c(c(=O)n(C)c(=O)n2C)n1CCC(C)C (stereo unspecified)	TDP1 cell noCPT 15µM, DT40 TDP1 CPT 16µM
Cc1ccccc1C(=O)Nc1cccc(-c2ccc(N3CCOCC3)nn2)c1	TDP1 cell noCPT inconclusive, DT40 TDP1 CPT inconclusive
CN(C)c1ccc(Nc2ncnc3sc4c(c23)CCCC4)cc1	TDP1 cell noCPT 23µM, DT40 TDP1 CPT inconclusive (no result: HT1080 IDH1KD tx, IL1B secr inh, HT1080NT lethal)
O=C(C[C@@H]1C/C=C\CCC(=O)OC[C@@H]2CCCN2C1=O)N[C@@H](CO)Cc1ccccc1	none
COc1ccc(CN(C)C(=O)c2ccc3c(=O)n4c(nc3c2)CCC4)c(OC)c1	TDP1 cell noCPT inconclusive, DT40 TDP1 CPT inconclusive
Cc1ccc(C(=O)c2cc([N+](=O)[O-])ccc2N2CCN(C)CC2)cc1	HT1080 IDH1KD tx 7.3µM, TDP1 cell noCPT 5.8µM, HT1080NT lethal 10µM, DT40 TDP1 CPT 5.8µM
COCCCNC(=O)c1c[nH]c2ccc(S(=O)(=O)N3CCc4ccccc43)cc2c1=O	HT1080 IDH1KD tx inconclusive, TDP1 cell noCPT inconclusive, HT1080NT lethal inconclusive
CS(=O)(=O)N1CCC(n2c(C(F)(F)F)nc3cccnc32)CC1	none (no result: HT1080 IDH1KD tx, IL1B secr inh, HT1080NT lethal)
O=C(NCc1ccc(C(F)(F)F)cc1)C1CC(c2ccc(C(F)(F)F)cc2)=NO1 (stereo unspecified)	HT1080 IDH1KD tx inconclusive, TDP1 cell noCPT 13µM, DT40 TDP1 CPT 23µM
CCc1ccc(N=Nc2ccc(O)c3[nH]cnc23)cc1	HT1080 IDH1KD tx inconclusive, TDP1 cell noCPT 23µM, HT1080NT lethal inconclusive, DT40 TDP1 CPT inconclusive
Cc1ccc(CN2CCOc3ccc(C(C)(O)COc4ccccc4)cc3C2)o1 (stereo unspecified)	none (no result: HT1080 IDH1KD tx, IL1B secr inh, HT1080NT lethal)
O=C(NCCCN1CCCC1=O)C(=O)NCC1OCCCN1S(=O)(=O)c1cc(F)ccc1F (stereo unspecified)	none
CCCOc1ccc(C(=O)N2CCCc3ccccc32)cc1	DT40 TDP1 CPT inconclusive
CCCCC(=O)Nc1ccc(NCc2ccc(C)s2)cc1	TDP1 cell noCPT 3.7µM, DT40 TDP1 CPT inconclusive
COC(=O)c1c(NC(=O)/C(C#N)=C/c2ccc(OC)cc2)sc2c1CCC2	none (no result: HT1080 IDH1KD tx, IL1B secr inh, HT1080NT lethal)
CC(C)(C)NC(=O)C[C@H]1C[C@H](C(=O)N2CCCCC2)[C@@]2(C)c3[nH]c4ccc(Cl)cc4c3CCN2C1=O	TDP1 cell noCPT 21µM, DT40 TDP1 CPT 23µM
Cc1cccc(-c2noc(CN(C(=O)c3ccc4c(c3)OCO4)C(C)C)n2)c1	TDP1 cell noCPT inconclusive, DT40 TDP1 CPT 18µM
CC(C)(C)C(=O)Nc1ccccc1N1CCN(c2ccc(F)cc2)CC1	TDP1 cell noCPT inconclusive
Cc1cnc(C(=O)N2CCCC(C(=O)c3cccc(OC(C)C)c3)C2)cn1 (stereo unspecified)	DT40 TDP1 CPT inconclusive
N#Cc1ccc(C(=O)Nc2nnc(-c3ccco3)o2)cc1	TDP1 cell noCPT 6.5µM, DT40 TDP1 CPT inconclusive
Nc1cc(=O)[nH]c(SCc2cccc(Cl)c2)n1	TDP1 cell noCPT inconclusive, DT40 TDP1 CPT 23µM
CCCN(CCC)CCCNc1ccc(C(=O)Nc2cccc(OC)c2)cc1[N+](=O)[O-]	HT1080 IDH1KD tx 21µM, IL1B secr inh -81, TDP1 cell noCPT inconclusive, HT1080NT lethal inconclusive, DT40 TDP1 CPT inconclusive
C=CCn1c(SCc2c(C(=O)OC)sc(N)c2C(=O)OC)nnc1-c1ccc(Br)cc1	TDP1 cell noCPT 18µM, DT40 TDP1 CPT inconclusive
CCN(CC)CCCN1C(=O)c2oc3ccccc3c(=O)c2C1c1cccc(OC)c1OC (stereo unspecified)	none
Cc1cc(/C=N/NC(=O)c2cc3ccccc3o2)c(C)n1C	TDP1 cell noCPT 23.1µM, DT40 TDP1 CPT 14.6µM
Clc1ccc(C2=NNC(=NCc3ccc4c(c3)OCO4)SC2)cc1	IL1B secr inh inconclusive, TDP1 cell noCPT 5.8µM, DT40 TDP1 CPT 10.3µM
Cc1nc2ccn(Cc3cccs3)c(=O)c2cc1C(=O)NCc1ccccc1	none (no result: HT1080 IDH1KD tx, IL1B secr inh, HT1080NT lethal)
Cc1ccc2[nH]c(CSc3nnc(NC(=O)c4ccccc4F)s3)cc(=O)c2c1	TDP1 cell noCPT 10µM, DT40 TDP1 CPT 10µM (no result: HT1080 IDH1KD tx, IL1B secr inh, HT1080NT lethal)
Cc1ccccc1OC(C)C(=O)N1CCC(Cc2ccccc2)CC1 (stereo unspecified)	IL1B secr inh -55, TDP1 cell noCPT inconclusive, DT40 TDP1 CPT inconclusive
CCOc1cccc2cc(-c3csc(NC(=O)CCC(=O)N4CCC(C)CC4)n3)c(=O)oc12	TDP1 cell noCPT 16µM, DT40 TDP1 CPT inconclusive
COc1ccc(-c2noc(CN(C(=O)c3ccc4c(c3)OCO4)C(C)C)n2)cc1OC	TDP1 cell noCPT inconclusive, DT40 TDP1 CPT inconclusive
COc1ccc(CNC(=O)C2COc3ccccc3O2)c(OC)c1 (stereo unspecified)	IL1B secr inh inconclusive
COc1cc(Cc2nc3ccccc3n2C(C)c2nc3ccccc3[nH]2)cc(OC)c1 (stereo unspecified)	TDP1 cell noCPT inconclusive, DT40 TDP1 CPT 18µM
CC1(C)CC(CC(=O)Nc2ccc([N+](=O)[O-])cc2)C(=O)O1 (stereo unspecified)	none
CC(C)CC1OC(C)Cc2[nH][nH]c(=O)c21 (stereo unspecified)	none
Cc1ccc(NC(=O)C2(C)CCN2C(=O)Cc2ccc(C(C)(C)C)cc2)cc1C (stereo unspecified)	HT1080 IDH1KD tx inconclusive, TDP1 cell noCPT 10µM, HT1080NT lethal 18µM, DT40 TDP1 CPT 21µM
O=C(CN1CCN(Cc2ccc(Cl)cc2)C1=O)NCCCN1CCOCC1	none
CCOC(=O)C1CCCN(C(=O)c2cccc(S(=O)(=O)N3CCCC3)c2)C1 (stereo unspecified)	none
COc1ccc(-c2cn(/N=C/c3ccc(Cl)cc3Cl)c(N)n2)cc1	IL1B secr inh -66, TDP1 cell noCPT inconclusive, HT1080NT lethal inconclusive, DT40 TDP1 CPT 23µM
CCCCn1c(=NC(=O)c2cccnc2)c(C(=O)OCC)cc2c(=O)n3ccccc3nc21	TDP1 cell noCPT 16.4µM, DT40 TDP1 CPT 23.1µM
Cn1c(N)c(C(=O)CSc2nc3ccccc3[nH]2)c(=O)n(C)c1=O	none
CCOC(=O)C1=C(C)NC(=S)NC1c1ccc(-c2cccc(Cl)c2C)o1 (stereo unspecified)	HT1080 IDH1KD tx inconclusive, TDP1 cell noCPT 11.6µM, DT40 TDP1 CPT 16.4µM

Source: PubChem BioAssay (National Center for Advancing Translational Sciences (NCATS))
